Measurements: publication PMC8384837, “Expanding the binding specificity for RNA recognition by a PUF domain”

target: PUM1 PUF domain R3-GWG (Homo sapiens, UniProt Q14671 828-1176, C935G;R936W;Q939G); experiment: yeast three-hybrid, YBZ-1, SC-Leu-His + 0.5 mM 3-AT, 4 days; details: tags: N-Gal4 AD-HA kept; label: inside an RPR1-promoter hybrid RNA with tandem MS2 sites; ssRNA
Summary of the method: (§1)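 The interaction score is the logarithmic change in variant frequency from input to selection. It uses log2, with a pseudocount of 1 for absent variants, and frequencies came from PCR-amplified, Illumina-sequenced repeat regions. The libraries were Pumilio-1 PUF domains randomized at the three base-contacting residues per repeat, co-expressed with matching RNA elements in strain YBZ-1 (LexA–MS2 coat fusion, HIS3 reporter). Plating lasted four days on SC-Leu (input) or SC-Leu-His + 0.5 mM 3-AT (selection).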

Sequence of PUM1 PUF domain R3-GWG (Q14671 828-1176 C935G/R936W/Q939G): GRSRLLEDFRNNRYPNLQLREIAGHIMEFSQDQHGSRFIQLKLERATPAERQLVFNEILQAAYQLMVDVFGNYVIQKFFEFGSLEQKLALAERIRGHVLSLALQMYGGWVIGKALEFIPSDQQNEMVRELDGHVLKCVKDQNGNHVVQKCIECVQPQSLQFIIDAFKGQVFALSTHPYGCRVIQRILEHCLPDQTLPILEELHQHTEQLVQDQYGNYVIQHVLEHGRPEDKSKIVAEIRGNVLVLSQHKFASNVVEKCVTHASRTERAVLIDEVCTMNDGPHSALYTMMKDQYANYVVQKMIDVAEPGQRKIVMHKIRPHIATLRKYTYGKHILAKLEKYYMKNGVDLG

Sequence | binding signal
GGCUAGAACUAGUGGAUCCCCCGGCGCCCGGCGGCUCGAGCCCGGGUAAGUGUAAAUAGUCUGCAUGCCGCCGGGCGCCAUGCCUGCAGGUCGACUCUAGAAAACAUG | 4.07 log2 enrichment (interaction score)
GGCUAGAACUAGUGGAUCCCCCGGCGCCCGGCGGCUCGAGCCCGGGUAAGUGUAAUUAGUCUGCAUGCCGCCGGGCGCCAUGCCUGCAGGUCGACUCUAGAAAACAUG | 1.55 log2 enrichment (interaction score)
GGCUAGAACUAGUGGAUCCCCCGGCGCCCGGCGGCUCGAGCCCGGGUAAGUGUAAGUAGUCUGCAUGCCGCCGGGCGCCAUGCCUGCAGGUCGACUCUAGAAAACAUG | 3.17 log2 enrichment (interaction score)

target: PUM1 PUF domain R5-RFR (Homo sapiens, UniProt Q14671 828-1176, C1007R;R1008F;Q1011R); experiment: as above; details: tags: N-Gal4 AD-HA kept; label: inside an RPR1-promoter hybrid RNA with tandem MS2 sites; ssRNA
Sequence (Q14671 828-1176 C1007R/R1008F/Q1011R): as the sequence (Q14671 828-1176 C935G/R936W/Q939G) above, with G108C, W109R, G112Q, C180R, R181F, Q184R counted along it
Summary of the method: as §1

Sequence | binding signal
GGCUAGAACUAGUGGAUCCCCCGGCGCCCGGCGGCUCGAGCCCGGGUAAGUGUAAAUAGUCUGCAUGCCGCCGGGCGCCAUGCCUGCAGGUCGACUCUAGAAAACAUG | 2.72 log2 enrichment (interaction score)
GGCUAGAACUAGUGGAUCCCCCGGCGCCCGGCGGCUCGAGCCCGGGUAAGUGUUAAUAGUCUGCAUGCCGCCGGGCGCCAUGCCUGCAGGUCGACUCUAGAAAACAUG | 3.92 log2 enrichment (interaction score)
GGCUAGAACUAGUGGAUCCCCCGGCGCCCGGCGGCUCGAGCCCGGGUAAGUGUCAAUAGUCUGCAUGCCGCCGGGCGCCAUGCCUGCAGGUCGACUCUAGAAAACAUG | 5.35 log2 enrichment (interaction score)
GGCUAGAACUAGUGGAUCCCCCGGCGCCCGGCGGCUCGAGCCCGGGUAAGUGUGAAUAGUCUGCAUGCCGCCGGGCGCCAUGCCUGCAGGUCGACUCUAGAAAACAUG | 2.74 log2 enrichment (interaction score)

target: PUM1 PUF domain R1-YYR (Homo sapiens, UniProt Q14671 828-1176, S863Y;R864Y;Q867R); experiment: as above; details: tags: N-Gal4 AD-HA kept; label: inside an RPR1-promoter hybrid RNA with tandem MS2 sites; ssRNA
Sequence (Q14671 828-1176 S863Y/R864Y/Q867R): as the sequence (Q14671 828-1176 C935G/R936W/Q939G) above, with S36Y, R37Y, Q40R, G108C, W109R, G112Q counted along it
Summary of the method: as §1

Sequence | binding signal
GGCUAGAACUAGUGGAUCCCCCGGCGCCCGGCGGCUCGAGCCCGGGUAAGUGUAAAUAGUCUGCAUGCCGCCGGGCGCCAUGCCUGCAGGUCGACUCUAGAAAACAUG | 3.43 log2 enrichment (interaction score)
GGCUAGAACUAGUGGAUCCCCCGGCGCCCGGCGGCUCGAGCCCGGGUAAGUGUAAAUCGUCUGCAUGCCGCCGGGCGCCAUGCCUGCAGGUCGACUCUAGAAAACAUG | 2.79 log2 enrichment (interaction score)
GGCUAGAACUAGUGGAUCCCCCGGCGCCCGGCGGCUCGAGCCCGGGUAAGUGUAAAUUGUCUGCAUGCCGCCGGGCGCCAUGCCUGCAGGUCGACUCUAGAAAACAUG | 7.65 log2 enrichment (interaction score)
